This passage reports growth results from PubChem BioAssay (NCI).

Several values for one entry are separate records, joined by “and”; a condition that tells them apart may be missing. Identical values can stand only once. Compounds without any hit were thinned out: in the full panel of roughly 83,000, 20% have a hit.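 48-hour exposure, single concentration, 96-well plates; percent growth endpoint where 0 means no net growth. Active: below 10.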 Activity calls are given as the source filed them.

Test systems include HCT-15 colon; HT29 colon; SNB-75 CNS; SNB-19 CNS; PC-3 prostate; SK-MEL-5 melanoma; UACC-62 melanoma; LOX IMVI melanoma; SK-MEL-28 melanoma; SK-MEL-2 melanoma; SN12C renal; UO-31 renal; TK-10 renal; ACHN renal; CAKI-1 renal; A498 renal; HL-60(TB) leukemia; CCRF-CEM leukemia; U251 CNS; EKVX NSCLC.
Holding throughout (assay): NCI-60 one-dose screen, 48 h (100 = growth as untreated, 0 = no growth, -100 = all killed)
Settings in all cases: 10 µM unless noted

Regarding `CC1(C)N=C(N)N=C(N)N1c1ccc(CCC(=O)Nc2ccc(S(=O)(=O)F)cc2)cc1`, the growth was 46.2% (inactive) with HCT-15 colon; 9.44% (active) in the experiment with HT29 colon; 51.8% (inactive) in the experiment with SNB-75 CNS; 55% (inactive) in the experiment with SNB-19 CNS; 20.2% (inactive) in the experiment with PC-3 prostate; 34.8% (inactive) in the experiment on SK-MEL-5 melanoma. Further, the growth in the experiment with UACC-62 melanoma was 26.2% (inactive); with LOX IMVI melanoma, 15.8% (inactive); in the experiment with SK-MEL-28 melanoma, 52% (inactive); with SK-MEL-2 melanoma, 50.4% (inactive); in the experiment on SN12C renal it was 33.4% (inactive); in the experiment with UO-31 renal it was 82.3% (inactive). The growth in the experiment on TK-10 renal was 24.3% (inactive); in the experiment on ACHN renal, 64.5% (inactive); with CAKI-1 renal, 28.8% (inactive); with A498 renal it was 60.3% (inactive); with HL-60(TB) leukemia it was 18.8% (inactive); in the experiment on CCRF-CEM leukemia, 18.9% (inactive).
In the case of `CCCCCCCCCCCCCCCC[N+](C)(C)Cc1ccccc1`, the growth in the experiment on HT29 colon is -43.6% (active) and -81% (active); with SNB-75 CNS it was -21.6% (active) and -70.3% (active); with SNB-19 CNS, -40.3% (active); in the experiment on U251 CNS, -16% (active) and -94.9% (active); with PC-3 prostate it was -34.9% (active) and -44.1% (active); with SK-MEL-5 melanoma, -86.5% (active) and -100% (active). Besides, the growth in the experiment with UACC-62 melanoma was -26% (active) and -74.5% (active); with LOX IMVI melanoma, -79% (active) and -97.1% (active); in the experiment with SK-MEL-28 melanoma, -27.7% (active) and -58.1% (active); in the experiment on SK-MEL-2 melanoma, 25.2% (inactive) and -69% (active); in the experiment with EKVX NSCLC, 15.8% (inactive) and -27.6% (active); with SN12C renal, 5.04% (active) and -76.7% (active). Further, the growth in the experiment on UO-31 renal was 54.3% (inactive) and 51% (inactive); in the experiment on TK-10 renal, 8.74% (active) and -73.5% (active); with ACHN renal it was 55.1% (inactive) and 23.4% (inactive); in the experiment on CAKI-1 renal, 84.4% (inactive) and 50.6% (inactive); in the experiment on A498 renal, 36.2% (inactive) and 38.2% (inactive); in the experiment with HL-60(TB) leukemia, -28.8% (active) and -47.8% (active). Besides, the growth in the experiment on CCRF-CEM leukemia was -22% (active) and -30.1% (active).
For the compound `CCOC(=O)c1ccccc1C(=O)OCC`, the growth in the experiment with HT29 colon is 102% (inactive); in the experiment with SNB-75 CNS, 83.3% (inactive); in the experiment with SNB-19 CNS, 105% (inactive); in the experiment with U251 CNS, 99.9% (inactive); in the experiment with PC-3 prostate it was 113% (inactive); in the experiment on SK-MEL-5 melanoma, 110% (inactive). Besides, the growth in the experiment with UACC-62 melanoma was 91.4% (inactive); in the experiment on LOX IMVI melanoma it was 97.9% (inactive); in the experiment with SK-MEL-28 melanoma it was 114% (inactive); with SK-MEL-2 melanoma, 89.7% (inactive); in the experiment with EKVX NSCLC it was 80.3% (inactive); in the experiment on SN12C renal it was 94.6% (inactive). Besides, the growth in the experiment with UO-31 renal is 84.8% (inactive); with TK-10 renal it was 98.2% (inactive); in the experiment with ACHN renal, 98.4% (inactive); with CAKI-1 renal, 77.2% (inactive); in the experiment with A498 renal it was 104% (inactive); in the experiment on HL-60(TB) leukemia, 141% (inactive). For the same compound, in the experiment on CCRF-CEM leukemia, the growth was 94.8% (inactive).
`O=[N+]([O-])c1c(Cl)cc(Cl)c([N+](=O)[O-])c1Cl`: the growth was 85.9% (inactive) in the experiment with HCT-15 colon; 100% (inactive) in the experiment with HT29 colon; 113% (inactive) in the experiment with SNB-19 CNS; 96.1% (inactive) in the experiment on U251 CNS; 83.2% (inactive) in the experiment with PC-3 prostate; 101% (inactive) with SK-MEL-5 melanoma. The growth was 108% (inactive) in the experiment on UACC-62 melanoma; 33.6% (inactive) with LOX IMVI melanoma; 100% (inactive) with SK-MEL-28 melanoma; 112% (inactive) in the experiment on SK-MEL-2 melanoma; 108% (inactive) with SN12C renal; 112% (inactive) in the experiment with TK-10 renal. Further, the growth was 103% (inactive) with ACHN renal, 111% (inactive) in the experiment on A498 renal, 85.2% (inactive) in the experiment on HL-60(TB) leukemia and 53.5% (inactive) in the experiment with CCRF-CEM leukemia.
In the case of `COC(=O)[C@@H](C)C[C@H](Cc1ccccc1)NC(=O)c1cccc([C@@H](C[C@H](C(C)C)N(C)C(=O)[C@@H](NC(=O)[C@H]2CCCCN2C)C2CC2)OC(C)=O)n1`, the growth in the experiment with HT29 colon was -8.46% (active); in the experiment with SNB-75 CNS, 27.6% (inactive); in the experiment with SNB-19 CNS, 30% (inactive); in the experiment on U251 CNS, 4.48% (active); with PC-3 prostate it was 18.8% (inactive); in the experiment with SK-MEL-5 melanoma, -22.6% (active). Also, the growth in the experiment with UACC-62 melanoma is 41.4% (inactive); with LOX IMVI melanoma, 12.2% (inactive); in the experiment on SK-MEL-28 melanoma, 62% (inactive); in the experiment on SK-MEL-2 melanoma it was 44.2% (inactive); in the experiment on EKVX NSCLC, 54.6% (inactive); in the experiment with SN12C renal, 28.7% (inactive). Also, the growth is 40.6% (inactive) in the experiment on UO-31 renal; 23.9% (inactive) with TK-10 renal; 24.7% (inactive) in the experiment with ACHN renal; 25.7% (inactive) in the experiment with CAKI-1 renal; -4.08% (active) in the experiment on A498 renal; -38.2% (active) with HL-60(TB) leukemia. Also, the growth in the experiment with CCRF-CEM leukemia is 16% (inactive).
As to `Cn1cc(C(=O)C[n+]2ccccc2)c2ccccc21`, the growth is 110% (inactive) with HCT-15 colon; 105% (inactive) in the experiment on HT29 colon; 105% (inactive) with SNB-19 CNS; 97% (inactive) with U251 CNS; 90.4% (inactive) in the experiment with PC-3 prostate; 97.9% (inactive) in the experiment on SK-MEL-5 melanoma. Moreover, the growth in the experiment with UACC-62 melanoma is 105% (inactive); in the experiment with LOX IMVI melanoma, 93.2% (inactive); in the experiment on SK-MEL-28 melanoma it was 114% (inactive); with SK-MEL-2 melanoma it was 104% (inactive); with EKVX NSCLC, 65.4% (inactive); in the experiment on SN12C renal, 101% (inactive). Also, the growth with UO-31 renal is 98% (inactive); in the experiment on TK-10 renal, 115% (inactive); in the experiment on ACHN renal, 109% (inactive); in the experiment with CAKI-1 renal, 99.5% (inactive); in the experiment with A498 renal it was 84.8% (inactive); in the experiment with HL-60(TB) leukemia it was 98.8% (inactive). For the same compound, the growth in the experiment on CCRF-CEM leukemia is 96.6% (inactive).
Consider `CN(C)c1ccc(C=C2C(=O)NC(=O)NC2=O)cc1`, for which the growth was 102% (inactive) in the experiment on HCT-15 colon; 113% (inactive) with HT29 colon; 92% (inactive) with SNB-75 CNS; 97% (inactive) in the experiment on U251 CNS; 105% (inactive) with PC-3 prostate; 94.4% (inactive) in the experiment on SK-MEL-5 melanoma. Moreover, the growth in the experiment with UACC-62 melanoma was 94.5% (inactive); with LOX IMVI melanoma, 85.8% (inactive); in the experiment with SK-MEL-28 melanoma, 92.5% (inactive); in the experiment with SK-MEL-2 melanoma, 105% (inactive); with EKVX NSCLC it was 92.4% (inactive); in the experiment on SN12C renal it was 77.5% (inactive). For the same compound, the growth in the experiment on TK-10 renal is 109% (inactive); in the experiment with ACHN renal, 89.3% (inactive); in the experiment with CAKI-1 renal, 78.9% (inactive); with A498 renal it was 58.2% (inactive); in the experiment on HL-60(TB) leukemia, 102% (inactive); in the experiment with CCRF-CEM leukemia, 115% (inactive).
As to `Clc1ccc(COC(Cn2ccnc2)c2ccc(Cl)cc2Cl)c(Cl)c1` (stereo unspecified), the growth was 23.4% (inactive) and 31% (inactive) with HT29 colon; 78.6% (inactive) and 90.2% (inactive) in the experiment on SNB-75 CNS; 83.4% (inactive) and 83.8% (inactive) with SNB-19 CNS; 45.5% (inactive) and 69.4% (inactive) in the experiment with U251 CNS; 40.9% (inactive) and 39.3% (inactive) in the experiment on PC-3 prostate; 39% (inactive) and 3.49% (active) with SK-MEL-5 melanoma. The growth with UACC-62 melanoma is 41.5% (inactive) and 52.1% (inactive); in the experiment on LOX IMVI melanoma, 34% (inactive) and 47.6% (inactive); in the experiment with SK-MEL-28 melanoma, 81.5% (inactive); with SK-MEL-2 melanoma, 69.7% (inactive) and 87% (inactive); with EKVX NSCLC it was 48.6% (inactive) and 59.2% (inactive); with SN12C renal, 53.6% (inactive) and 73.9% (inactive). For the same compound, the growth was 25.8% (inactive) and 35.5% (inactive) with UO-31 renal; 62.1% (inactive) and 73.5% (inactive) with TK-10 renal; 53.8% (inactive) and 72.4% (inactive) with ACHN renal; 29.6% (inactive) and 53.7% (inactive) in the experiment with CAKI-1 renal; 46.1% (inactive) with A498 renal; 51% (inactive) and 53.5% (inactive) in the experiment with CCRF-CEM leukemia.
